# Reference: PubChem BioAssay (Tox21)
# A number with no mark means an inactive call. Inconclusive results are not listed. Where a call stands in place of a potency, no number is given. Activity calls are given as the source filed them. Unless noted, calls come from the whole dose curve; as a rule, active = well fitted curve in the direction sought with a large enough effect in the repeat runs; inconclusive = weak or mixed curves; inactive = no such curve, though single readings can be large; an effect the other way counts as inactive or inconclusive.
# Tests used:
# [1] = target: Thyrotropin receptor (Homo sapiens) (UniProt P16473); experiment: qHTS assay to identify small molecule antagonists of the thyroid stimulating hormone receptor (TSHR) signaling pathway (AID 1259385; calls by dose curve; note: nearly all actives have a fitted effect of over 20% in size)
# Method in brief: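 Antagonist mode: compound-treated TSHR-expressing HEK293 cells were stimulated with 1.5 ng/mL TSH (final) in presence of Ro20-1724 for 30 min at RT. HTRF cAMP detection after 1 h; each compound tested at 15 concentrations, triplicate.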
# [2] = qHTS assay to identify small molecule agonists of the estrogen receptor alpha (ER-alpha) signaling pathway in the presence of an antagonist - cell viability counter screen (AID 1259386);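 note: cells exposed to compounds for 22 h at 37 °C before the viability read; nearly all actives have a fitted effect of over 30% in size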; note: potency is the fitted concentration of half-maximal effect
# Method in brief: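 Read-out: CellTiter-Fluor fluorescence after 1hr reagent incubation, measured in the same wells as the luciferase readout. VM7Luc4E2 cells were exposed to 15 compound concentrations with 10.0nM ICI-182,780 for 22hr at 37C.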
# [3] = target: Progesterone receptor (Homo sapiens) (UniProt P06401); experiment: qHTS assay to identify small molecule agonists of the progesterone receptor (PR) signaling pathway (AID 1346784; calls by dose curve; note: nearly all actives have a fitted effect of over 30% in size)
# Method in brief: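 Using charcoal-stripped serum (2%) to limit endogenous steroids, PR-UAS-bla HEK 293T cells received compounds for 16 hr at 37C after 6 hr plating; beta-lactamase FRET fluorescence was recorded following 2 hr substrate loading at room temperature.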
# [4] = target: Progesterone receptor (Homo sapiens) (UniProt P06401); experiment: qHTS assay to identify small molecule antagonists of the progesterone receptor (PR) signaling pathway (AID 1346795; active = well fitted inhibition curve with a large enough effect in the signal ratio in the repeat runs, not every such curve was filed as active; the % refers to the signal ratio)
# Method in brief: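 Inhibition of R5020-induced (1 nM final) beta-lactamase reporter signal in PR-UAS-bla HEK293T cells was scored by FRET fluorescence after overnight (16 hr) compound treatment.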
# [5] = qHTS assay to identify small molecule antagonists of the progesterone receptor (PR) signaling pathway - cell viability counter screen (AID 1346798); note: series mostly up to about 92 µM; nearly all actives have a fitted effect of over 50% in size
# Method in brief: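 ATP content as viability readout: CellTiter-Glo luminescence, 30 min room temperature, in PR-UAS-bla HEK293T cells after 16 hr compound/R5020 treatment at 37C and 5% CO2.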
# [6] = qHTS assay to identify small molecule agonists of the TGF-beta/Smad signaling pathway - cell viability counter screen (AID 1346829); note: top concentration of the series differs between compounds; nearly all actives have a fitted effect of over 45% in size
# Method in brief: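 Here the cytotoxicity of library compounds is measured in SBE-bla HEK 293T cells treated for 5 hr, using CellTiter-Glo added to wells already read for the beta-lactamase reporter.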
# [7] = qHTS assay to identify small molecule agonists of the TGF-beta/Smad signaling pathway (AID 1346859; active = well fitted activation curve with a large enough effect in the signal ratio in the repeat runs, not every such curve was filed as active; the % refers to the signal ratio; note: series mostly up to about 77 µM)
# Method in brief: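 Stable Smad binding element-beta-lactamase HEK 293T cells; 5 hr compound exposure at 37 C under 5% CO2; 2 hr room-temperature substrate step; fluorescence excited at 405 nm, collected at 460 nm and 530 nm.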
# [8] = target: Thyrotropin-releasing hormone receptor (Homo sapiens) (UniProt P34981); experiment: qHTS assay to identify small molecule antagonists of the thyrotropin-releasing hormone receptor (TRHR) signaling pathway (AID 1346877; active = well fitted inhibition curve with a large enough effect in the repeat runs, not every such curve was filed as active; note: series mostly up to about 51 µM)
# Method in brief: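 HEK293/TRHR cells, 18 h, 37 °C; Ca2+ dye 2 h; cpd 5 min RT; TRH 1 nM final; fluorescence read 3 min, 1 s intervals; 15 concs, triplicate.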
# [9] = target: Thyrotropin-releasing hormone receptor (Homo sapiens) (UniProt P34981); experiment: qHTS assay to identify small molecule agonists of the thyrotropin-releasing hormone receptor (TRHR) signaling pathway (AID 1346891; calls by dose curve;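 note: HEK293 cells expressing TRHR with calcium dye readout; series mostly up to about 58 µM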)
# Method in brief: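 In 1536-format, 1500 TRHR-Hek293 cells per well grew 18 h, took up calcium dye for 2 h at 37 °C, received compound, and were read kinetically; 15-point titrations, triplicates.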
# [10] = Human pregnane X receptor (PXR) small molecule agonists, qHTS cell viability counter screen (AID 1346977); note: nearly all actives have a fitted effect of over 50% in size; note: potency is the fitted concentration of half-maximal effect
# Method in brief: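 Readout is CellTiter-Fluor fluorescence from PXR-Luc HepG2 cells. Plated cells rested 5hr, then were treated with compounds for 24hr at 37C and 5% CO2, with reagent present during the last hour.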
# [11] = Caspase-3/7 induction in HepG2 cells by small molecules, qHTS assay (AID 1346978); note: nearly all actives have a fitted effect of over 15% in size
# Method in brief: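 Caspase-3/7 induction was measured by Caspase-Glo 3/7 luminescence (30 min, room temperature) after a 17 hr compound exposure of wild-type HepG2 cells seeded at 2,000 per well and pre-incubated 5 hr.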
# [12] = Caspase-3/7 induction in CHO-K1 cells by small molecules, qHTS cell viability counter screen (AID 1346979); note: nearly all actives have a fitted effect of over 35% in size; note: potency is the fitted concentration of half-maximal effect
# Method in brief: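 To flag cytotoxic compounds, treated CHO-K1 wild-type cells were given CellTiter-Fluor at 16hr and read fluorescently after 1hr at 37C; the caspase-3/7 luminescence was measured in these same wells.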
# [13] = Caspase-3/7 induction in CHO-K1 cells by small molecules, qHTS assay (AID 1346980); note: nearly all actives have a fitted effect of over 15% in size
# Method in brief: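 Luminescent Caspase-Glo 3/7 read (30min, room temperature) quantified apoptosis induction. Cells were wild-type CHO-K1, treated with compound for 17hr at 37 C and 5% CO2.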
# [14] = Caspase-3/7 induction in HepG2 cells by small molecules, qHTS cell viability counter screen (AID 1346981); note: nearly all actives have a fitted effect of over 30% in size; note: potency is the fitted concentration of half-maximal effect
# Method in brief: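 Fluorescence read-out of live-cell protease activity (CellTiter-Fluor) after 1 hr with reagent. This was measured in the same wells as the caspase-3/7 luminescence, on HepG2 cells exposed to DMSO-dissolved compounds for 16 hr at 37 C.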
# [15] = target: Nuclear receptor subfamily 1 group I member 2 (Homo sapiens) (UniProt O75469); experiment: CYP3A4 induction through human pregnane X receptor (PXR) by small molecules, qHTS assay (AID 1346984); note: nearly all actives have a fitted effect of over 40% in size; note: potency is the fitted concentration of half-maximal effect
# Method in brief: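 HepG2-derived DPX-2 line carrying PXR plus a CYP3A4-promoter luciferase reporter; cells plated 5 hr, compound-exposed 24 hr at 37C. CYP3A4 activity probed with 3uM (final) Luciferin-IPA for 3hr, then luciferase read after One-Glo.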
# [16] = target: Nuclear receptor subfamily 1 group I member 2 (Homo sapiens) (UniProt O75469); experiment: Human pregnane X receptor (PXR) activation by small molecules, qHTS assay (AID 1346985); note: nearly all actives have a fitted effect of over 40% in size; note: potency is the fitted concentration of half-maximal effect
# Method in brief: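 DPX-2 cells (HepG2 co-transfected with a PXR response element and a CYP3A4-promoter luciferase construct) were seeded at 2,000 per well, rested 5 hr at 37C, then exposed to DMSO-dissolved compounds for 24 hr. Activation was read as luciferase luminescence.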
# [17] = qHTS assay to identify small molecule agonists of the progesterone receptor (PR) signaling pathway - cell viability counter screen (AID 1346799; calls by dose curve; note: nearly all actives have a fitted effect of over 45% in size; note: potency is the fitted concentration of half-maximal effect)
# Method in brief: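 Cytotoxicity in PR-bla HEK293T cells: 16 h compound, 37C; CellTiter-Glo added post-FRET read; luminescence after 30 min RT.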
# [18] = qHTS assay to identify small molecule antagonists of the TGF-beta/Smad signaling pathway - cell viability counter screen (AID 1346824); note: nearly all actives have a fitted effect of over 50% in size
# Method in brief: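 Cytotoxicity counter-screen run in the same wells as the beta-lactamase Smad reporter read: CellTiter-Glo luminescence after 30 min at room temperature. HEK 293T SBE-bla cells had 5 hr compound exposure at 37 C with TGF-beta1 (0.25 ng/mL stock).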
# [19] = target: Nuclear receptor subfamily 1 group I member 2 (Homo sapiens) (UniProt O75469); experiment: Human pregnane X receptor (PXR) small molecule agonists, qHTS assay (AID 1346982); note: nearly all actives have a fitted effect of over 35% in size; note: potency is the fitted concentration of half-maximal effect
# Method in brief: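 HepG2 PXR-Luc reporter line, 5% charcoal-stripped FBS; 5 hr pre-incubation, compound (DMSO) 24 hr at 37 C/5% CO2; ONE-Glo 30 min RT; luminescence read-out.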
# [20] = target: Nuclear receptor subfamily 1 group I member 2 (Rattus norvegicus) (UniProt Q9R1A7); experiment: Rat pregnane X receptor (rPXR) activation by small molecules, qHTS assay (AID 1346983); details: rPXR luciferase reporter cells, One-Glo luminescence, 24 h; stronger effect = higher value; note: nearly all actives have a fitted effect of over 20% in size
# Method in brief: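 Luminescent readout (One-Glo luciferase, 30 min room temperature) followed 24 hr compound treatment at 37 C of rPXR cells plated 2,000 per well and preincubated 5hr; qHTS format with compounds delivered in DMSO.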
# Chain of Progesterone receptor (Homo sapiens) (P06401 whole entry, looked up): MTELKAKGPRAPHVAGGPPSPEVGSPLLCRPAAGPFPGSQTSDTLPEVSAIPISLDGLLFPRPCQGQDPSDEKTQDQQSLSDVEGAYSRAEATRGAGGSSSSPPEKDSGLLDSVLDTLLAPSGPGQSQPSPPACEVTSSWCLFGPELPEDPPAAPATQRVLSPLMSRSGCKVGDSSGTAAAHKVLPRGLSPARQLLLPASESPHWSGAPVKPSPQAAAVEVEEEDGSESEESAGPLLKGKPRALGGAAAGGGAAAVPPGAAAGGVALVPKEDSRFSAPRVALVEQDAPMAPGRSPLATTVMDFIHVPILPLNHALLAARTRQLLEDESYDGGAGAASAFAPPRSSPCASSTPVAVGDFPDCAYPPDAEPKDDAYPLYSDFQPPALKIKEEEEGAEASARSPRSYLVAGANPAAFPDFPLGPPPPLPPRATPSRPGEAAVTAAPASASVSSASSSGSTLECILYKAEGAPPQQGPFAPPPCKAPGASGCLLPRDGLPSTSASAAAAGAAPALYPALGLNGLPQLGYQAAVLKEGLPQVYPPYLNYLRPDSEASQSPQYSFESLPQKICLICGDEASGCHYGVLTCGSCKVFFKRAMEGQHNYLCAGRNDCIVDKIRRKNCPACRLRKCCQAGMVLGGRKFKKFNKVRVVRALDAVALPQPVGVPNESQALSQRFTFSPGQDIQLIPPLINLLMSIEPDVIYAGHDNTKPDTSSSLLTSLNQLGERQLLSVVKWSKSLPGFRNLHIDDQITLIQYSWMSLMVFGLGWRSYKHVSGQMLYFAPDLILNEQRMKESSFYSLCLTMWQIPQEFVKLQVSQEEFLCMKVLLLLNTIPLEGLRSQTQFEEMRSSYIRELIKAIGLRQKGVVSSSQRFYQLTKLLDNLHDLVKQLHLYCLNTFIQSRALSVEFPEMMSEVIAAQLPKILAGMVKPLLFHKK
# Chain of Thyrotropin-releasing hormone receptor (Homo sapiens) (P34981 whole entry, looked up): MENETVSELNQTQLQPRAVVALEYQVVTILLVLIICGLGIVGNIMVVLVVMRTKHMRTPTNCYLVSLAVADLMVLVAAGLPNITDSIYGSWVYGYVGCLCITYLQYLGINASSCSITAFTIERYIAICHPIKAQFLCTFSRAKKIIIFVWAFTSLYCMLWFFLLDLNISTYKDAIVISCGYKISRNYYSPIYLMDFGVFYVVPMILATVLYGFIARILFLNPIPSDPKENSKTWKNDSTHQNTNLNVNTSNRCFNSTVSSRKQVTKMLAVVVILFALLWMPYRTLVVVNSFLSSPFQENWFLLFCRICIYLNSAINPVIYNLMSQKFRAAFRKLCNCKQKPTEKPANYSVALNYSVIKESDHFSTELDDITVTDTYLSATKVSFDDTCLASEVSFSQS
# Chain of Nuclear receptor subfamily 1 group I member 2 (Homo sapiens) (O75469 whole entry, looked up): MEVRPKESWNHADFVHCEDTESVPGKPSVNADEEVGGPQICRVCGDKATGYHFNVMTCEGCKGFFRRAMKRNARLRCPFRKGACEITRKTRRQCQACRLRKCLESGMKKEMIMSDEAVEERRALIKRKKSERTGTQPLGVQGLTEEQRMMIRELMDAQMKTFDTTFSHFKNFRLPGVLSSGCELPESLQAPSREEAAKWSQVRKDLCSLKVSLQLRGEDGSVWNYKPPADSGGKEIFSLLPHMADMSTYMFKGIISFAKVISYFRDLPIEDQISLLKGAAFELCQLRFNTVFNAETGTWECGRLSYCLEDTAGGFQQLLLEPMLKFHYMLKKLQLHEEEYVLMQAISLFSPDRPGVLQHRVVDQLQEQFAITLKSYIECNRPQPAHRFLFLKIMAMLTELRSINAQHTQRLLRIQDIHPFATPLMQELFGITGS
# Chain of Thyrotropin receptor (Homo sapiens) (P16473 whole entry, looked up): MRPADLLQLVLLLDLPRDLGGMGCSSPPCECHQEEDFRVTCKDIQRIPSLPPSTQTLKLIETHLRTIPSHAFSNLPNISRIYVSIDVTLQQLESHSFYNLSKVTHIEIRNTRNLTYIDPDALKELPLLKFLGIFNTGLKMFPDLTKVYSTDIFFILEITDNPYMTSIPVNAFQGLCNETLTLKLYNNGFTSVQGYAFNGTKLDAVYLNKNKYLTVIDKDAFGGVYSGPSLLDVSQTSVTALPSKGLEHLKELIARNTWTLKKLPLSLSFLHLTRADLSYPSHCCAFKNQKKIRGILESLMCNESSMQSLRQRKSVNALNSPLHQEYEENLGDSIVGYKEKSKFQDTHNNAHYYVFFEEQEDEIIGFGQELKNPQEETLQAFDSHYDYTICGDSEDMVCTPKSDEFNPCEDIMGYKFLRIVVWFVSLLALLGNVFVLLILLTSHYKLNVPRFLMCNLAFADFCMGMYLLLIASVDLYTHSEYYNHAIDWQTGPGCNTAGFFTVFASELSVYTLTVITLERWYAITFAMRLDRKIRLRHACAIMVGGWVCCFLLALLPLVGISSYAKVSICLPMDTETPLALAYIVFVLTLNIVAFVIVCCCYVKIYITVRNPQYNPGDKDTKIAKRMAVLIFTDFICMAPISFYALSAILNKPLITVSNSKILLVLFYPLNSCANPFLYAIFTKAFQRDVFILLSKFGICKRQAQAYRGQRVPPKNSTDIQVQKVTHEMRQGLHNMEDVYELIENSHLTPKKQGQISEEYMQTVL
# Chain of Nuclear receptor subfamily 1 group I member 2 (Rattus norvegicus) (Q9R1A7 whole entry, looked up): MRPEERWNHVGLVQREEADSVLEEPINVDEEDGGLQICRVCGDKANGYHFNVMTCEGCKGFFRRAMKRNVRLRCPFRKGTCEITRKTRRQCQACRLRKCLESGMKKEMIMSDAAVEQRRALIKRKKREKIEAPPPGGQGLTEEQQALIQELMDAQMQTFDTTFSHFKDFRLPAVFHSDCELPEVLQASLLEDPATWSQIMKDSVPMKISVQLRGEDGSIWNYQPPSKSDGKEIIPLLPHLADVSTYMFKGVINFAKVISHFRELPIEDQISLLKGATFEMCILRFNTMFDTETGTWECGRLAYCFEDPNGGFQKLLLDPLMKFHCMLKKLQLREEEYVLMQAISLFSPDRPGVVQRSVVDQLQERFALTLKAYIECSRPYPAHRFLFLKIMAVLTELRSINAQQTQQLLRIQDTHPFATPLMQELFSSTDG
SMILES,outcome [1],Potency [2],Potency [3],Potency [4],Potency [5],outcome [6],outcome [7],outcome [8],outcome [9],Potency [10],Potency [11],Potency [12],outcome [13],Potency [14],Potency [15],Potency [16],Potency [17],outcome [18],Potency [19],max activation [20]
CC(S)C(=O)NCC(=O)O (stereo not drawn),inactive,inactive,inactive,inactive,inactive,inactive,inactive,inactive,inactive,inactive,inactive,inactive,inactive,inactive,inactive,inactive,–,–,–,–
CC(C)C(=O)OCc1cccc(OC(=O)[C@@H]2N3C(=O)[C@@H](NC(=O)Cc4ccccc4)[C@H]3SC2(C)C)c1,inactive,inactive,inactive,–,inactive,–,inactive,inactive,inactive,inactive,inactive,inactive,inactive,inactive,–,–,inactive,inactive,inactive,–
CC(C)N(c1ccccc1)C(C)C,inactive,inactive,inactive,–,inactive,inactive,inactive,–,–,inactive,inactive,inactive,–,inactive,–,–,inactive,inactive,inactive,–
CO[C@@H]1[C@@H](OC(N)=O)[C@@H](O)[C@H](Oc2ccc3c(O)c(NC(=O)c4ccc(O)c(CC=C(C)C)c4)c(=O)oc3c2C)OC1(C)C,inactive,inactive,inactive,inactive,inactive,inactive,inactive,–,inactive,–,inactive,inactive,inactive,inactive,inactive,inactive,–,inactive,inactive,-3.79%
O=S(=O)(O)CCN1CCN(CCO)CC1,inactive,inactive,inactive,inactive,–,–,inactive,inactive,inactive,inactive,inactive,inactive,inactive,inactive,–,–,–,inactive,inactive,–
CC(=O)/C=C/C1C(C)=CCC(C)C1(C)C (stereo not drawn),inactive,inactive,inactive,–,inactive,–,inactive,–,–,inactive,inactive,inactive,–,inactive,–,–,inactive,inactive,–,–
O=C(CCN1CCN(CCO)CC1)N1c2ccccc2Sc2ccc(C(F)(F)F)cc21,inactive,inactive,inactive,inactive,inactive,inactive,inactive,inactive,inactive,inactive,inactive,inactive,inactive,inactive,10 µM (active),15.8 µM (active),–,–,–,–
c1ccc2nccnc2c1,inactive,inactive,inactive,inactive,–,inactive,inactive,–,inactive,inactive,inactive,inactive,–,inactive,–,–,–,inactive,inactive,–
COc1ccc2nc(SCc3ncc(C)c(OC)c3C)[nH]c2c1,inactive,inactive,inactive,–,inactive,inactive,inactive,–,–,–,inactive,inactive,inactive,inactive,–,–,inactive,inactive,23.7 µM (active),–
Cc1c(I)c(=O)n(-c2ccccc2)n1C,inactive,inactive,inactive,–,inactive,inactive,inactive,inactive,inactive,inactive,inactive,–,inactive,inactive,–,inactive,inactive,inactive,inactive,-0.919%
Cc1cc(C(C)(C)C)c(O)c(C)c1CC1=NCCN1,inactive,inactive,inactive,inactive,inactive,inactive,inactive,inactive,inactive,inactive,–,inactive,inactive,inactive,–,–,–,inactive,inactive,–
C[Si](C)(C)C,inactive,inactive,inactive,–,inactive,inactive,inactive,–,–,inactive,inactive,inactive,inactive,inactive,–,–,inactive,inactive,–,–
O=C(Nc1ccc(Cl)c(Cl)c1)C1CC1,inactive,inactive,inactive,–,inactive,–,inactive,inactive,inactive,inactive,inactive,–,–,inactive,inactive,–,–,inactive,29.8 µM (active),–
COC(=O)c1ccccc1C(=O)c1ccc(OCCN2CCCCC2)cc1,inactive,inactive,inactive,–,inactive,inactive,inactive,inactive,inactive,–,inactive,–,inactive,inactive,–,inactive,inactive,inactive,–,–
C=COCCOCCOCCOC=C,inactive,inactive,inactive,–,inactive,inactive,inactive,–,inactive,inactive,inactive,inactive,inactive,inactive,–,–,inactive,inactive,–,–
On1nnc2ccccc21,inactive,inactive,inactive,inactive,–,inactive,inactive,–,–,inactive,inactive,inactive,inactive,inactive,–,–,1.37 µM (active),–,–,–
O=C1c2ccccc2C(=O)c2cc(S(=O)(=O)O)ccc21,inactive,inactive,inactive,–,inactive,inactive,inactive,inactive,inactive,inactive,inactive,inactive,–,inactive,–,–,inactive,inactive,48.7 µM (active),–
Cc1cccc(OCC(O)CNC(C)(C)C)c1C (stereo not drawn),inactive,inactive,inactive,inactive,–,–,inactive,inactive,inactive,–,inactive,inactive,inactive,inactive,–,–,inactive,inactive,inactive,–
COCCOCCOCCOCCOCCO,inactive,inactive,inactive,–,inactive,inactive,inactive,–,inactive,inactive,inactive,–,inactive,inactive,–,–,inactive,inactive,inactive,–
CC(C)OC(=O)CCCCC(=O)OC(C)C,inactive,inactive,inactive,–,inactive,–,inactive,inactive,inactive,inactive,inactive,inactive,inactive,inactive,–,–,inactive,inactive,inactive,–
CC1=C(C(=O)O)N2C(=O)[C@@H](NC(=O)[C@H](N)c3ccc(O)cc3)[C@H]2SC1,inactive,inactive,inactive,–,–,inactive,inactive,–,–,inactive,inactive,inactive,inactive,inactive,–,–,inactive,inactive,–,–
CC(C)NCC(O)COc1cccc2[nH]ccc12 (stereo not drawn),inactive,inactive,–,–,inactive,inactive,inactive,inactive,inactive,–,–,inactive,inactive,inactive,–,–,inactive,–,–,–
O=C1c2cccc3c2[C@H](CCC3)CN1[C@@H]1CN2CCC1CC2,inactive,–,inactive,–,–,–,inactive,–,inactive,–,inactive,–,inactive,inactive,–,inactive,26.6 µM (active),inactive,inactive,–
CCCC/C=C\CCCCCCCCCC=O,inactive,inactive,–,–,inactive,inactive,inactive,inactive,inactive,inactive,inactive,inactive,inactive,inactive,–,–,inactive,inactive,–,–
c1ccc2c(c1)ccc1c3ccccc3ccc21,inactive,inactive,–,–,inactive,inactive,inactive,–,inactive,–,–,inactive,inactive,inactive,–,–,inactive,inactive,inactive,–
Nc1ccc2cc(S(=O)(=O)O)cc(O)c2c1,–,48.3 µM (active),inactive,inactive,inactive,inactive,inactive,inactive,inactive,54.2 µM (active),inactive,54.2 µM (active),inactive,60.8 µM (active),–,–,inactive,inactive,6.08 µM (active),–
O=C(OCC(COC(=O)c1cccnc1)(COC(=O)c1cccnc1)COC(=O)c1cccnc1)c1cccnc1,–,inactive,inactive,inactive,inactive,inactive,inactive,inactive,inactive,inactive,inactive,–,–,inactive,–,–,inactive,inactive,inactive,–
C[C@@H]1O[C@@H](O[C@@H]2[C@@H](O)[C@H](OCCc3ccc(O)c(O)c3)O[C@H](CO[C@@H]3O[C@H](CO)[C@@H](O)[C@H](O)[C@H]3O)[C@H]2OC(=O)/C=C/c2ccc(O)c(O)c2)[C@H](O)[C@H](O)[C@H]1O,inactive,–,–,–,inactive,inactive,inactive,–,inactive,–,–,–,inactive,inactive,–,–,inactive,inactive,–,–
